Source: PubChem BioAssay

Test: reducers of polyQ inclusions in PC12 cells, cell-based, NGF-treated PC12, GFPQ80 (AID 1614);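 note: lower means fewer inclusions and 0 means no inclusions at all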
Conditions: PC12 NGF-treated GFP-polyQ80 inclusion reduction

C[C@@H]1CC[C@H]2[C@@H](C)C(=O)O[C@@H]3OC4(C)CC[C@@H]1[C@]32OO4 and CO[C@H]1[C@H](O)[C@H](O[C@H]2CC[C@]3(C)C4CC[C@]5(C)C(C6=CC(=O)OC6)CC[C@]5(O)C4CC[C@@H]3C2)O[C@@H](C)[C@@H]1O (some centres undefined) are the same in inclusion score: 2 for the first, 2 for the second.

CCC(C)C(=O)O[C@H]1[C@H](O)C2C(CN3CC(C)CCC3[C@@]2(C)O)C2C[C@]34O[C@]5(O)C(OC(=O)C(C)(O)C(C)O)CC[C@@]3(C)C5C(OC(C)=O)[C@@H](OC(C)=O)C4[C@@]21O (some centres undefined) and C/C=C(\C)C(=O)O[C@H]1C[C@@H](OC(C)=O)[C@@]2(C(=O)OC)CO[C@@H]3C2[C@]12CO[C@](O)(C(=O)OC)[C@H]2[C@](C)(C12O[C@@]1(C)[C@H]1C[C@@H]2OC2OC=C[C@@]21O)[C@@H]3O (some centres undefined) are the same in inclusion score: 2 for the first, 2 for the second.

First: O=C1CC2OCC=C3CN4CC[C@]56c7ccccc7N1C5[C@H]2[C@H]3CC46 (some centres undefined)
Second: COc1ccc2c(c1)[C@]13CCCC[C@H]1[C@H](C2)N(C)CC3
The inclusion score of the first is lower: 1 for the first, 2 for the second.

COc1ccc2c(c1OC)C(=O)O[C@H]2[C@H]1c2cc3c(cc2CCN1C)OCO3 and C[C@H]1O[C@@H](O[C@H]2[C@@H](O)C[C@H](O[C@H]3[C@@H](O)C[C@H](O[C@H]4CC[C@]5(C)C6CC[C@]7(C)[C@@H](C8=CC(=O)OC8)CC[C@]7(O)C6CC[C@@H]5C4)O[C@@H]3C)O[C@@H]2C)C[C@H](O)[C@@H]1O (some centres undefined) are the same in inclusion score: 2 for the first, 2 for the second.

With C=C1C2CC[C@H]3[C@]4(C)C[C@H](OC5OC(CO)C(OS(=O)(=O)O)C(OS(=O)(=O)O)C5OC(=O)CC(C)C)C[C@@H](C(=O)O)[C@H]4CC[C@]3(C2)[C@H]1O (some centres undefined) the inclusion score was 2.
